From PubChem BioAssay
Hits are enriched below; roughly 4.1% of the tested compounds scored in any of these assays.
GRIN3A LBD mod: binders of NR3A ligand-binding domain, primary screen, biophysical, differential scanning fluorimetry, uHTS; Glutamate receptor ionotropic, NMDA 3A (GRIN3A) ligand-binding domain; NR3A LBD differential scanning fluorimetry, Tm shift; 0% = protein alone, 100% = glycine-bound protein; Tm shift relative to glycine control, % at 25 µM; hit rate 2.5% among 340,000; AID 1259313, 2017;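 active = melting temperature shift of at least 10% of the positive control shift, at one fixed dose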
beta cell repl: inducers of MIN6 beta-cell proliferation, primary screen, ATP luminescence, uHTS; MIN6 cells proliferation, ATPlite luminescence, 48 h; cells starved in 0.2% serum; 100% = growth in 10% serum; AID 2380, 2010; proliferation, % at 10 µM; hit rate 0.29% among 330,000;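 active = compounds whose signal lies at least 3.5 SD above the mean of all wells on their plate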;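 note: 0% = DMSO-treated cells in low-serum medium and 100% = 10% serum control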
MPTP inh: mitochondrial permeability transition pore inhibitors, primary screen, biochemical, isolated mouse mitochondria, absorbance; Ca2+ swelling absorbance, 30 min; inhibition, % at 10 µM; hit rate 1.4% among 360,000; AID 602449, 2012;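 active = inhibition of 50% or more, scaled per plate between neutral and stimulator controls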;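 note: 0% = DMSO wells given calcium and 100% = 1 mM EGTA wells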
FAS TE block: FAS thioesterase domain inhibitors, primary screen, biochemical, fluorescence intensity, uHTS; Fatty acid synthase (Homo sapiens), P49327; hit rate 0.67% among 360,000; inhibition, % at 15 µM; recombinant FAS-TE, OMFH fluorogenic substrate, fluorescence endpoint;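 active = compounds whose normalised, plate-corrected inhibition of enzyme fluorescence in the single-dose primary screen is 50% or more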;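 note: 0% = DMSO with enzyme and 100% = substrate without enzyme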
p-CIP stab down: p/CIP-EGFP fusion destabilizers, primary screen, fluorescence, F442A cells; 16 h; decrease of EGFP signal, % at 10 µM; hit rate 0.01% among 290,000;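 active = EGFP signal decrease of at least 30% at 10 µM or well 3 SD below plate mean, unless failing retest; inactive = the rest, including hits failing retest or dose response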
Rh123 counter: fluorescence retest of MPTP screen hits in isolated mitochondria, single concentration; shares compounds with MPTP inh; membrane potential, Rhodamine 123 fluorescence; inhibition, % at 10 µM; hit rate 78% among 5,000; in the data active = inhibition above about 22%;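 note: 0% = DMSO vehicle and 100% = positive control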
MPTP abs DR: mitochondrial permeability transition pore inhibitors, dose response, biochemical, absorbance, uHTS hits; shares compounds with MPTP inh; isolated mitochondria swelling; hit rate 58% among 780; IC50, µM; in the data active = IC50 below about 20 µM
MPTP counter DR: fluorescent counter-screen in isolated mitochondria, dose response, counter-screen for MPTP inhibitor project, biochemical, fluorescence, uHTS hits. shares compounds with MPTP inh. isolated mitochondria counterscreen, fluorescence read-out. IC50, µM. hit rate 49% among 780. AID 651564, 2012; in the data active = IC50 below about 80 µM
Numbers without * were called inactive; i = inactive; · = no result shown.

SMILES	GRIN3A LBD mod	beta cell repl	MPTP inh	FAS TE block	p-CIP stab down	Rh123 counter	others
COc1ccc(/C=N/NC(=O)c2ccc(Cl)cc2)cc1Cn1cc(Cl)cn1	-1	3	1	-3	-2	·
N/C(=N\OC(=O)Nc1ccccc1)c1cccc(C(F)(F)F)c1	6	4	-1	9	-4	·
COC(=O)[C@H](NC(=O)c1cc(-c2ccccc2)sc1N)C(C)C	·	·	1	·	·	·
Cc1ccc(C)c(NC(=S)N(CCc2nc3cc(C)c(C)cc3[nH]2)Cc2cccnc2)c1	-5	-2	5	0	-9	·
CC1CCN(c2ccc(S(=O)(=O)N3CCC(C)CC3)cc2N)CC1	-1	-1	69*	22	-11	77*
CCCCc1c(C)c(C#N)c2[nH]c3ccccc3n2c1=O	1	-6	83*	11	-14	96*
Cn1c2ccccc2c2cc(/C=N/NC(=O)c3ccccc3F)ccc21	-8	0	-1	20	-11	·
CCc1c(C)nc2ncnn2c1NCCc1ccc(OC)cc1	-2	-5	51*	-2	-11	65*
O=C1NC[C@H](CCCCN2C[C@H](Cc3ccccc3)N(CCc3ccc(O)cc3)C(=O)C2=O)N(CCc2ccccc2)C1=O	·	·	1	2	·	·
C[C@@H]1O[C@H](C2CC2)Cc2[nH]c(=S)[nH]c(=O)c21	·	·	0	-4	·	·
FC(F)(F)c1cnc(NNC(=S)Nc2ccccc2Cl)c(Cl)c1	9	0	55*	0	-2	89*
O=C(Nc1cccs1)Nc1ccc(Br)cc1F	21*	-2	82*	10	-26	80*
CC1=C(C(=O)Nc2ccccc2F)C(c2cccs2)NC(=S)N1 (stereo not given)	0	-1	-1	0	-12	·
CCOC1=NN(c2ncc(C(F)(F)F)cc2Cl)C(=O)C1	-1	-1	-1	-7	-9	·
COc1ccc(S(=O)(=O)O/N=C2\CCSc3ccc(C)cc32)cc1	4	-2	59*	28	-4	37*
O=C(CSc1nnnn1C1CC2CCC1C2)Nc1ccnc2ccccc12 (stereo not given)	-1	-4	98*	-3	-22	101*
COc1ccccc1-c1ccc([C@@H]2C[C@H]3[C@H](CON3C)CN2C(=O)c2ccco2)cc1	·	·	0	-2	·	·
Cc1ccc(C(c2nnnn2Cc2ccccc2)N2CCN(Cc3ccccc3)CC2)cc1 (stereo not given)	2	-3	35	21	-9	·
CC1(C)N=C(N)N=C(N)N1c1ccc(CCCCc2ccccc2)cc1	·	·	64*	-8	·	60*
Cc1cc(Cn2nnc3ccccc32)c(O)c(C(C)(C)C)c1	-24	-8	53*	17	·	94*
Cc1c(C)n(Cc2ccccc2)c2ncnc(Cl)c12	0	-4	56*	15	-15	65*
CC(NCc1ccc(S(N)(=O)=O)cc1)C(=O)Nc1ccc([N+](=O)[O-])cc1Cl (stereo not given)	0	-2	0	9	17	·
COC(=O)c1cnc(Nc2nc(C(N)Cc3ccccc3)cs2)nc1C(F)(F)F (stereo not given)	·	·	4	-9	·	·
N#C/C(=C/c1cn(-c2ccccc2)nc1-c1cccc(OCc2ccc(F)cc2)c1)C(=O)NCCCn1ccnc1	-7	-5	54*	-13	-4	-8	MPTP abs DR=>100;MPTP counter DR=>80
COC(=O)COc1cccc(NC(=O)c2ccc(Cl)cc2)c1	-1	0	-1	-4	0	·
SMILES	GRIN3A LBD mod	beta cell repl	MPTP inh	FAS TE block	p-CIP stab down	Rh123 counter	others
CC(C)CNC(=O)C1(C)CCCN1C(=O)c1cccnc1 (stereo not given)	·	·	0	-4	·	·
COc1ccc(/C=N/NC(=O)c2cc(Br)ccc2O)cc1Cn1cc(Cl)cn1	21*	-5	68*	0	1	53*
Nc1nc(C23CC4CCC(CC(C4)C2)C3)cs1	-2	0	64*	3	2	-4	MPTP abs DR=i;MPTP counter DR=>80
O=[N+]([O-])c1ccc(OCC(O)CNCCNc2nccc(C(F)(F)F)n2)cc1 (stereo not given)	0	-3	-1	12	-5	·
Cc1cccc(Cl)c1NC(=O)NCCCN1CCCCC1C (stereo not given)	·	·	0	-4	·	·
O=C(O)CCn1cc(-c2ccc(Cl)cc2)nc1-c1ccncc1	1	-1	0	-8	·	·
CN(CCO)c1cccc2c1S(=O)(=O)N[C@H](Cc1ccccc1)CO2	·	·	-2	-6	·	·
Cc1ccccc1OCc1nc2c3c(ncn2n1)-c1ccccc1CC31CCCC1	3	-4	69*	16	6	1	MPTP abs DR=13*;MPTP counter DR=>80
CC(=O)C1CCC2C3C=CC4=CC(=O)CCC4(C)C3CCC12C (stereo not given)	·	·	-2	6	·	·
O=C(Nc1cccc(Cl)c1)c1cc(S(=O)(=O)NCCc2ccc(Cl)cc2)ccc1F	32*	-6	70*	34	8	71*
O=C1NC(=S)S/C1=C\c1cccc([N+](=O)[O-])c1	12*	·	82*	15	·	95*
Cc1ccc(NC(=O)C2CCN(S(=O)(=O)c3ccc4c(c3)NC(=O)C(C)S4)CC2)c(C)c1 (stereo not given)	-3	-3	0	-1	2	·
COc1ccc(CN2CCC(CO)(CCOc3ccccc3)CC2)cc1C	0	-5	68*	-7	-12	-2	MPTP abs DR=20*;MPTP counter DR=>80
O=C(CSc1ccc(C(F)(F)F)cc1[N+](=O)[O-])Nc1ccccc1	-2	-3	59*	3	-14	61*
O=S(=O)(N[C@H]1C[C@@H](NS(=O)(=O)OCC(Cl)(Cl)Cl)C2CCCCC21)OCC(Cl)(Cl)Cl (stereo not given in full)	18*	·	64*	21	-1	91*
O=C(Nc1ccc([N+](=O)[O-])cc1)C(c1ccccc1)c1ccccc1	·	·	82*	33	·	108*
Cc1cc(Cl)c(S(=O)(=O)N2CCN(c3ccc(F)cc3)CC2)cc1OCC(=O)NC1CCCCC1	1	-6	80*	28	-15	70*
CCNC(=S)Nc1ccc(Oc2ccccc2)cc1	-3	-2	-4	-6	·	·
COc1ccc(NS(=O)(=O)c2ccc(N3CCCCC3)c(N)c2)cc1	-6	-8	90*	25	·	87*
CC(C)c1ccc(C2C3=C(CC(C)(C)CC3=O)NC3=C2C(=O)c2ccccc23)cc1 (stereo not given)	-18	-5	84*	19	-1	61*
